Assay outcomes as filed in PubChem.
uPA surface inh: blocks generation of uPA at the cell surface; cell surface uPA generation assay, qHTS; Potency, µM (highest dose often 38.3 µM), usual class: inhibitors; 330,000 compounds, 0.31% hits; AID 540303; active = well fitted inhibition curve with a large enough effect; inconclusive = small, poorly fitted or top-dose-only effect; inactive = no such curve, though single readings can be large or run the other way; tested in mouse RAW 264.7 cells; also: nearly all actives have a fitted effect of over 55% in size
Integrin act MD: activates integrin-mediated alleviation for muscular dystrophy; alpha7betagal myoblasts, beta-gal FDG fluorescence, 48 h; Potency, µM (doses to about 38.3 µM), hits mostly activators; 350,000 compounds, 0.064% hits; also: nearly all actives have a fitted effect of over 60% in size
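alpha7betagal+/- myoblasts (passage 13, 250/well) treated 48 h at 37C with compounds at 1:260 dilution of DMSO stock. Lysed, then beta-galactosidase activity read as FDG fluorescence (ex 480/em 540) after 30 min, with pre-read for autofluorescence.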
12-LOX inh: blocks human arachidonate 12S-lipoxygenase. P18054. purified 12hLO, xylenol orange hydroperoxide absorbance. Potency, µM (highest dose often 108 µM), hits mostly inhibitors. 580,000 compounds, 1.1% hits
Target sequence (P18054 whole entry, looked up): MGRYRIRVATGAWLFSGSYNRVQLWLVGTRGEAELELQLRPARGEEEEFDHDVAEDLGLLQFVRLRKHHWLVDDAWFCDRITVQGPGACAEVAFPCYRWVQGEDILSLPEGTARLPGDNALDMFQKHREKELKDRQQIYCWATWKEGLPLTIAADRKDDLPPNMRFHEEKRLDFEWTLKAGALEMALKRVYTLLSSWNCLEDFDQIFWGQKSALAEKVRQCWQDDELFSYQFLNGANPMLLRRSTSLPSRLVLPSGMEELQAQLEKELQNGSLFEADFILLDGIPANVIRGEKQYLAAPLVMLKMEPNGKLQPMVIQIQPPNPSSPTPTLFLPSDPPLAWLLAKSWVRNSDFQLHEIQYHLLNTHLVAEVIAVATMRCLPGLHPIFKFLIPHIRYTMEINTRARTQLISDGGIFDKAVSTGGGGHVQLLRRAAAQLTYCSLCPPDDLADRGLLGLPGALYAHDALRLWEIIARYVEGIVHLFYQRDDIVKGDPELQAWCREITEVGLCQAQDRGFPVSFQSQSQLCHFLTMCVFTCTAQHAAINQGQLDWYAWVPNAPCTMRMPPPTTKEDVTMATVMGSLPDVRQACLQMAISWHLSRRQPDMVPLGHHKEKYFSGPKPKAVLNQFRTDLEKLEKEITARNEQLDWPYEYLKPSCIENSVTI
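Hydroperoxide product was detected by ferrous iron/xylenol orange as the 573 to 405 nm absorbance ratio. Arachidonic acid at 40 uM (final) was turned over for 30 min at room temperature by 150 nM human 12hLO, pH 7.0 Hepes buffer, after 15 min compound preincubation.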
IL-2 act: IL-2 activation; IL-2 activation reporter assay, cell-based qHTS; stimulated with anti-CD3/CD4/CD28 beads; in transgenic mouse T cells; activation, % (series mostly up to about 46 µM); 360,000 compounds, 0.065% hits; in the data active = activation above about 50%; inconclusive = mostly about 30% to 49%
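Readout is EGFP and DsRed signal by fluorescent plate cytometry after 18 h at 37 degrees C. Transgenic mouse T cells (750/well) received compound for 60 min before bead stimulation (anti-CD3, anti-CD4, anti-CD28); memory T cells served as non-tolerant control.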
Nrf2 activator: Nrf2 pathway activation. AREc32 ARE-luciferase reporter (MCF7-derived line), luminescence, 24 h. Potency, µM (highest dose often 46.1 µM), usual class: activators. 410,000 compounds, 0.31% hits. AID 624171; also: nearly all actives have a fitted effect of over 65% in size
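AREc32 cells carrying an ARE-driven firefly luciferase reporter were seeded at 1000 cells/well in OPTI-MEM with 5% FBS, then exposed to compound for 24 hr at 37 deg C. Luminescence was read with Steady-Glo after 30 min at RT.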
A number is an active result; [ ] = dose if it differs, or a comment. Hits are enriched below; roughly 1.5% of the tested compounds scored in any of these assays. Unless noted, calls follow the shape of the dose curve; as a rule, active = well fitted curve in the direction sought with a large enough effect; inconclusive = small, poorly fitted or top-dose-only effect, or another doubt; inactive = no such curve, though single readings can be large; an effect the other way counts as inactive or inconclusive.

Screening Cc1ccc2c(c1)c1c3n2CCN(C(=O)CCl)C3CCC1 (configuration not stated) returned uPA surface inh inactive, Integrin act MD inactive, 12-LOX inh 11µM, IL-2 act inactive and Nrf2 activator inconclusive.
CC(/C=C/c1ccccc1)=N\NC(N)=S was read as uPA surface inh inactive, Integrin act MD inactive, 12-LOX inh 11µM, IL-2 act inactive and Nrf2 activator inactive.
For COc1ccc(-c2c(NC(=O)c3ccc([N+](=O)[O-])cc3)oc3c(C)cccc3c2=O)cc1 the results were 12-LOX inh inactive.
`Cc1cc(C(=O)N/N=C/c2ccc([N+](=O)[O-])cc2)c2ccccc2n1` gave uPA surface inh 2.8µM, Integrin act MD inactive, 12-LOX inh inactive, IL-2 act inactive and Nrf2 activator inactive.
Screening COc1ccc(NC(=O)C#Cc2ccccc2)cc1 returned uPA surface inh inactive, Integrin act MD inactive, 12-LOX inh inactive, IL-2 act inactive and Nrf2 activator 14.1µM.
CNC(=O)[C@@H]1CN(Cc2ccc(Cl)c(F)c2)C[C@H]1CO was read as 12-LOX inh inactive.
O=[N+]([O-])c1cccc(N=Nc2ccc(O)cc2O)c1 was read as uPA surface inh inactive, Integrin act MD inactive, 12-LOX inh 20µM, IL-2 act inactive and Nrf2 activator inconclusive.
O=C(/C=C/Nc1ccccc1)c1ccc(Cl)cc1Cl was read as uPA surface inh 10µM, Integrin act MD inactive, 12-LOX inh inconclusive, IL-2 act inactive and Nrf2 activator inactive.
Screening CCOC(=O)c1c(NC(=O)C2=C(C)NC(=S)NC2c2ccc(F)cc2)sc(C)c1C (configuration not stated) returned uPA surface inh inactive, Integrin act MD inactive, 12-LOX inh 28.2µM, IL-2 act inactive and Nrf2 activator inactive.
CCOC(=O)c1csc(-c2sccc2Br)n1 was read as uPA surface inh inactive, Integrin act MD inconclusive, 12-LOX inh inactive, IL-2 act inactive and Nrf2 activator 14µM.
`COc1cc(OC)c2c(-c3ccccc3)cc(=O)oc2c1C(CCN1CCCCC1)c1ccc(N(C)C)cc1` (configuration not stated) gave uPA surface inh 10µM, Integrin act MD inactive, IL-2 act inactive and Nrf2 activator inactive.
Cc1ccc(-c2csc(NS(=O)(=O)c3cccc(F)c3)n2)o1 was read as uPA surface inh inactive, Integrin act MD inactive, 12-LOX inh 15.8µM, IL-2 act inactive and Nrf2 activator inactive.
`O=C(C=Cc1cccs1)c1ccc(Cl)s1` gave uPA surface inh inactive, Integrin act MD inactive, 12-LOX inh inconclusive, IL-2 act inactive and Nrf2 activator 22µM.
`O=C(Nc1ccccc1)N[C@H]1[C@H](O)[C@@H](N2CCOCC2)[C@@H]2OC[C@H]1O2` gave 12-LOX inh inactive.
`CCNC(=S)N/N=C/c1cccc(OCc2c(F)cccc2Cl)c1` gave uPA surface inh inactive, Integrin act MD inactive, 12-LOX inh 39.8µM, IL-2 act inactive and Nrf2 activator inactive.
`CCC(C)C(=O)OC1CCC=C2C=CC(C)C(CCC3CC(O)CC(=O)O3)C21` (configuration not stated) gave uPA surface inh inactive, Integrin act MD inactive, 12-LOX inh inconclusive, IL-2 act inactive and Nrf2 activator inactive.
For CCNC(=O)c1cc(-c2ccc(OC)cc2OC)nc2ccccc12 the results were 12-LOX inh 8.9µM.
O=C(Nc1nccs1)c1cc(-c2ccco2)nc2ccccc12 was read as uPA surface inh inactive, Integrin act MD inactive, 12-LOX inh 45µM, IL-2 act inactive and Nrf2 activator inconclusive.
`CCOC(=O)N1CCC(N2CCN(c3cc(C)ccc3C)CC2)CC1` gave Integrin act MD inactive, 12-LOX inh 6.3µM, IL-2 act inactive and Nrf2 activator inactive.
For O=[N+]([O-])c1ccc(Cl)cc1N/N=C/c1ccncc1 the results were uPA surface inh inactive, Integrin act MD 5.6µM, 12-LOX inh inactive, IL-2 act inactive and Nrf2 activator 1µM.
For COc1ccc(N2CCN(c3nc(=S)n(-c4ccccc4)c(C)c3C(C)=O)CC2)cc1 the results were uPA surface inh inactive, Integrin act MD inconclusive, 12-LOX inh 40µM, IL-2 act inactive and Nrf2 activator inactive.
Screening CCc1ccc(/C=N/NC(=S)NCCc2ccccc2)cc1 returned uPA surface inh inactive, Integrin act MD inactive, 12-LOX inh 22µM, IL-2 act inactive and Nrf2 activator inactive.
Screening O=C(OCC(=O)c1ccccc1)/C(=C/c1cccs1)c1cccs1 returned 12-LOX inh inactive.
CC(=O)Nc1cc(-c2ccc(CO)cc2)cn2c(-c3ccc(F)cc3)cnc12 was read as 12-LOX inh 44.7µM, IL-2 act inactive and Nrf2 activator inactive.
For Cc1ccc(C(=O)NC(=S)Nc2cccc(NC(=O)c3ccccc3Cl)c2)cc1[N+](=O)[O-] the results were uPA surface inh inactive, Integrin act MD inactive, 12-LOX inh inconclusive, IL-2 act inactive and Nrf2 activator inactive.
CCCN(CCC)CC1=C(C(=O)OCC)C(c2ccc(C)cc2)NC(=O)N1 (configuration not stated) was read as 12-LOX inh 14.1µM.
Screening C/C(=N\NC(=O)c1ccn(C)n1)c1ccc(NC(=O)c2cccc(F)c2)cc1 returned uPA surface inh inactive, Integrin act MD inactive, 12-LOX inh 4.5µM, IL-2 act inactive and Nrf2 activator inactive.
`Cc1cc(NC(=O)Nc2cc(Cl)sc2Cl)no1` gave uPA surface inh inactive, Integrin act MD inactive, IL-2 act inactive and Nrf2 activator 3.2µM.
Cn1c(SCc2nc3ccccc3s2)nnc1-c1cccs1 was read as uPA surface inh inactive, Integrin act MD inactive, 12-LOX inh inconclusive, IL-2 act inactive and Nrf2 activator inactive.
O=C1C=CC(=O)N1c1ccc2ccccc2c1 was read as uPA surface inh inactive, Integrin act MD inactive, 12-LOX inh 39.8µM, IL-2 act inactive and Nrf2 activator inactive.
For OCCCNC(=S)Nc1ccc(Cl)cc1 the results were 12-LOX inh 50.1µM.
`CO/N=C(/c1ccc(OC)cc1)c1ccc(OCC(C)C)cc1` gave 12-LOX inh inactive.
`O=C1Nc2ccccc2CC12CCN(Cc1cncs1)CC2` gave 12-LOX inh inactive.
For CCOc1cc(C(c2c(C)[nH]c3ccccc23)c2c(C)[nH]c3ccccc23)ccc1O the results were 12-LOX inh 7.9µM.
`CC(C)N(Cc1nccn1C)C(=O)CCc1nnc(CCCc2ccccc2)o1` gave uPA surface inh inactive, Integrin act MD inactive, 12-LOX inh inactive, IL-2 act inactive and Nrf2 activator inactive.
For NC(=O)c1cc2c3ccccc3ccn2c1-c1ccccc1 the results were uPA surface inh inactive, Integrin act MD inactive, 12-LOX inh inconclusive, IL-2 act inactive and Nrf2 activator 10µM.
